Experimental data as given in PubChem BioAssay (NCATS).
Results filed as inconclusive are left out. Active and inactive are the calls of the source. Calls come from the whole dose curve; as a rule, active = well fitted curve in the direction sought with a large enough effect; inconclusive = small, poorly fitted or top-dose-only effect, or another doubt; inactive = no such curve, though single readings can be large; an effect the other way counts as inactive or inconclusive.

What was measured:
[1] = molecular target: Glutathione peroxidase 1 (Homo sapiens) (UniProt P07203); assay: Primary qHTS Assay for Inhibitors of Recombinant Selenoprotein Glutathione Peroxidase 1 (GPX1) (AID 1845191); note: nearly all actives have a fitted effect of over 65% in size; for activity, negative = inhibition: % is set by controls: 0 for no effect and ±100 for the full control effect
Outline: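 10 nM GPX1 + cpd, 30 min RT; start w/ 1 mM GSH, 0.5 mM cumene hydroperoxide, 0.5 mM NADPH, 100 nM GR, 0.01% BSA; buffer 50 mM Tris-HCl pH 7.5, 2 mM EDTA, 150 mM NaCl; Fl 340/450, 0 & 15 min.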

[2] = molecular target: Phospholipid hydroperoxide glutathione peroxidase GPX4 (Homo sapiens) (UniProt P36969); assay: Primary qHTS Assay for Inhibitors of Recombinant Selenoprotein Glutathione Peroxidase 4 (GPX4) (AID 1845192); note: nearly all actives have a fitted effect of over 65% in size; for activity change, negative = inhibition: series mostly up to about 50 µM; % is set by controls: 0 for no effect and ±100 for the full control effect
Outline: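 NADPH consumption, followed by fluorescence at 340/450 nm between 0 and 15 min, reports GPX4 activity via coupled glutathione reductase (100 nM). Enzyme 200 nM was pre-exposed to compound 30 min; 0.5 mM cumene hydroperoxide and 1 mM GSH served as substrates.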

[3] = molecular target: Luciferin 4-monooxygenase (Photinus pyralis) (UniProt P08659); assay: Primary firefly luciferase (FLuc) qHTS assay for identification of artifact compounds. (AID 1845220); note: nearly all actives have a fitted effect of over 60% in size;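 for activity change, negative = inhibition: series mostly up to about 54 µM; plate controls were DMSO vehicle for no effect and no enzyme for full effect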
Outline: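 Compounds sat 15 min at room temperature with 10 uM luciferin and 10 uM ATP (pH 7.6 Tris acetate). Firefly luciferase (10 nM final) was then added, and luminescence was read 5 min later. Data normalized to no-enzyme and DMSO controls were Hill-fitted.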

[4] = Primary fluorescence-based thiol-reactive (MSTI) qHTS assay for identification of artifact compounds. (AID 1845221); note: nearly all actives have a fitted effect of over 65% in size; note: potency is the fitted concentration of half-maximal effect;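 for activity change, negative = thiol reactive: series mostly up to about 54 µM; thiol-reactive compounds lower the probe fluorescence signal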
Outline: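 Thiol-reactive compounds detected by quenching of 4 uM MSTI fluorescence (525/598 nm) after 1 h room-temperature dark incubation in PBS pH 7.4, 2% DMSO. qHTS titration; percent inhibition Hill-fitted against Acetyl-MSTI/MSTI controls.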

[5] = test system: Nanoluciferase (engineered Oplophorus gracilirostris luciferase); assay: Primary Nanoluciferase (NLuc) qHTS assay for identification of artifact compounds. (AID 1845222);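 note: series mostly up to about 54 µM; 0% = DMSO and -100% = no enzyme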
Outline: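 Luminescence from secreted NLuc (filtered, 1:55-diluted S16 cell medium) read 5 min after Nano-Glo substrate; compounds preincubated 15 min, RT. Hill fits of inhibition normalized to DMSO and no-enzyme.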

[6] = Primary redox qHTS assay for identification of artifact compounds. (AID 1845223);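 note: 0% = DMSO and 100% = reference compound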
Outline: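 Amplex Red (25 uM) and HRP (250 mU/mL) in HBSS, with compounds for 15 min, then 250 uM DTT for 30 min, room temperature, dark. Fluorescence 525/598 nm read; normalized to DMSO and 10 uM DA3003; Hill fit.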

Phospholipid hydroperoxide glutathione peroxidase GPX4 (Homo sapiens), sequence (P36969 whole entry, looked up): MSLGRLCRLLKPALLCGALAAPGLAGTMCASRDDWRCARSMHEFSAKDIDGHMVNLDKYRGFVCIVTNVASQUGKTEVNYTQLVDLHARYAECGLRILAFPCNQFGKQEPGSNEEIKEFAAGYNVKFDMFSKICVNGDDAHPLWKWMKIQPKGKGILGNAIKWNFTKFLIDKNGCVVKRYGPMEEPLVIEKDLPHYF
Glutathione peroxidase 1 (Homo sapiens), sequence (P07203 whole entry, looked up): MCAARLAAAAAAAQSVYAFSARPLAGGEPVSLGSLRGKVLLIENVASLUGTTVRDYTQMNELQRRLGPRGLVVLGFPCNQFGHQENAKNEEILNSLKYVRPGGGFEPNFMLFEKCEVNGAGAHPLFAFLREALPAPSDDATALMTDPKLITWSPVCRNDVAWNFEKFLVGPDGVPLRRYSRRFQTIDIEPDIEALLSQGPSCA

O=C(/C=C/c1ccc(O)c(O)c1)OC[C@H]1O[C@@H](OC2CCCCC2O)[C@H](O)[C@@H](O)[C@@H]1O (stereo partly drawn)
inactive: Potency [1] | Potency [2] | Potency [3] | Potency [5] | Potency [6]
active: Potency [4] 1.16 µM

CSC(=O)OCC1=C[C@@H]2OC(=O)C3=CO[C@@H](O[C@@H]4O[C@H](CO)[C@@H](O)[C@H](O)[C@H]4O)[C@H]1[C@@H]32
inactive: Potency [1] | Potency [2] | Potency [3] | Potency [5] | Potency [6]
active: Potency [4] 6.53 µM

CCC1(O)CC2c3cc(OC)c(OC)cc3CCN2CC1CC(C)C (stereo not drawn)
inactive: Potency [1] | Potency [2] | Potency [3] | Potency [4] | Potency [5] | Potency [6]

C=C1C(OC(C)=O)CCC2(C)CC3(O)OC(=O)C(C)=C3CC12 (stereo not drawn)
inactive: Potency [1] | Potency [2] | Potency [3] | Potency [4] | Potency [5] | Potency [6]

COC(=O)C1=CO[C@@H](O[C@@H]2O[C@H](CO)[C@@H](O)[C@H](O)[C@H]2O)[C@@H]2[C@@H](C)[C@@H](O)C(O)[C@H]12 (stereo partly drawn)
inactive: Potency [1] | Potency [2] | Potency [3] | Potency [4] | Potency [5] | Potency [6]

Cc1onc(-c2ccccc2Cl)c1C(=O)N(C)c1ccc(Cl)cc1
inactive: Potency [1] | Potency [2] | Potency [3] | Potency [4] | Potency [5] | Potency [6]

COCCN1CCC(C(=O)NO)(S(=O)(=O)c2ccc(Oc3ccc(OC(F)(F)F)cc3)cc2)CC1
inactive: Potency [1] | Potency [2] | Potency [3] | Potency [4] | Potency [5] | Potency [6]

Nc1ncnc2c1ncn2[C@H]1O[C@@H](C(=O)N2CCN(CC(=O)Nc3cccc4c3CNC4=O)CC2)[C@H](O)[C@@H]1O
inactive: Potency [1] | Potency [2] | Potency [3] | Potency [4] | Potency [5] | Potency [6]

C[C@H]1[C@H](C)C[C@@H](C(=O)O)C2CC[C@]3(C)C(=CC[C@@H]4[C@@]5(C)CC[C@H](O)C(C)(C)[C@@H]5CC[C@]43C)[C@@H]21 (stereo partly drawn)
inactive: Potency [1] | Potency [2] | Potency [3] | Potency [4] | Potency [5] | Potency [6]

CC1(C)CC[C@]2(C(=O)O)[C@H](O)C[C@]3(C)C(=CCC4[C@@]5(C)CC[C@H](O[C@@H]6OC[C@@H](O)[C@H](O)[C@H]6O)[C@@](C)(C(=O)O)C5CC[C@]43C)[C@@H]2C1 (stereo partly drawn)
inactive: Potency [1] | Potency [2] | Potency [3] | Potency [4] | Potency [5] | Potency [6]

COC(=O)C[C@@H]1C(C(=O)O)=CO[C@@H](O[C@@H]2O[C@H](CO)[C@@H](O)[C@H](O)[C@H]2O)/C1=C\COC(=O)/C=C/c1ccc(O)c(OC)c1
inactive: Potency [1] | Potency [2] | Potency [3] | Potency [4] | Potency [5] | Potency [6]

C[C@@H]1[C@H]2[C@H](O[C@@H]3O[C@H](CO)[C@@H](O)[C@H](O)[C@H]3O)OC=C(C(=O)O)[C@H]2C[C@@H]1OC(=O)/C=C/c1ccc(O)cc1
inactive: Potency [1] | Potency [2] | Potency [3] | Potency [5] | Potency [6]
active: Potency [4] 10.3 µM

C=C1CC2C3(C)C=CC(=O)OC(C)(C)C3CC(OC(C)=O)C2(C)C2C(=O)OC(C)C(=O)C12C (stereo not drawn)
inactive: Potency [1] | Potency [2] | Potency [3] | Potency [4] | Potency [5] | Potency [6]

C=C(CCO)C(=O)OCC1OCC(OC(=O)C(=C)CCO[C@@H]2O[C@H](COC(=O)C(=C)CCO[C@@H]3O[C@H](CO)[C@@H](O)[C@H](O)[C@H]3O)[C@@H](O)[C@H](O)[C@H]2O)C(O)C1O (stereo partly drawn)
inactive: Potency [1] | Potency [2] | Potency [3] | Potency [4] | Potency [5] | Potency [6]

COC(=O)Cn1nc(-c2cccc(OC)c2)c2ccccc21
inactive: Potency [1] | Potency [2] | Potency [3] | Potency [4] | Potency [5] | Potency [6]

C/C(=C\CCC(C)C1CC(O)C2(C)C3CCC4C(C)(C)C(OC5OCC(O)C(O)C5O)CCC45CC35CC(O)C12C)C(=O)O (stereo not drawn)
inactive: Potency [1] | Potency [2] | Potency [3] | Potency [4] | Potency [5] | Potency [6]

COC(=O)c1ccccc1O[C@@H]1O[C@H](CO[C@@H]2OC[C@@H](O)[C@H](O)[C@H]2O)[C@@H](O)[C@H](O)[C@H]1O
active: Potency [4] 5.19 µM
inactive: Potency [1] | Potency [2] | Potency [3] | Potency [5] | Potency [6]

C/C=C(/C)C(=O)OC1C(OC(C)=O)C23C(O)OC4(CCC5C6(C)CCC(OC7OC(C(=O)O)C(O)C(OC8OC(CO)C(O)C(O)C8OC8OC(C)C(O)C(O)C8OC8OCC(O)C(O)C8O)C7OC7OC(CO)C(O)C(O)C7O)C(C)(C)C6CCC5(C)C4(C)CC2OC(C)=O)C3CC1(C)C (stereo not drawn)
inactive: Potency [1] | Potency [2] | outcome [3] inactive [at 11.6 µM] | activity change, negative = thiol reactive [4] 196% [at 11.5 µM] | activity, negative = inhibition [5] 0.798% [at 11.6 µM] | redox activity (% of DA3003) [6] 6.91% [at 11.5 µM]

CC1CCC2C(C)(C)C(O)C(O)CC2(C)C12Cc1c(O)cc(CO)c(C=O)c1O2 (stereo not drawn)
inactive: Potency [1] | Potency [2] | Potency [3] | Potency [4] | Potency [5] | Potency [6]

COc1ccc(C2OCC3C(c4cc(OC)c5c(c4)OCO5)OCC23)cc1OC (stereo not drawn)
inactive: Potency [1] | Potency [2] | Potency [3] | Potency [4] | Potency [5] | Potency [6]

CC(=O)OC(C)(C)/C=C/C(=O)[C@](C)(O)C1[C@H](O)C[C@@]2(C)[C@@H]3CC=C4[C@@H](C[C@H](O[C@@H]5O[C@H](CO)[C@@H](O)[C@H](O)[C@H]5O)C(=O)C4(C)C)[C@]3(C)C(=O)C[C@]12C (stereo partly drawn)
inactive: Potency [1] | Potency [2] | Potency [3] | Potency [4] | Potency [5] | Potency [6]

CC(CCO)CCC1C2(C)CCCC(C)(C)C2CC[C@@]1(C)O (stereo partly drawn)
inactive: Potency [1] | Potency [2] | Potency [3] | Potency [4] | Potency [5] | Potency [6]

CC1OC(OC2C(OC3C(O[C@H]4CC[C@@]5(C)C(CC[C@]6(C)C5CC=C5C7CC(C)(C)CC(O)[C@]7(C)CC[C@]56C)C4(C)C)OC(C(=O)O)C(O)C3O)OCC(O)C2O)C(O)C(O)C1O (stereo partly drawn)
inactive: Potency [1] | Potency [2] | activity change, negative = inhibition [3] 4.47% [at 11.6 µM] | activity change, negative = thiol reactive [4] 167% [at 11.5 µM] | activity, negative = inhibition [5] 4.85% [at 11.6 µM] | redox activity (% of DA3003) [6] 9.66% [at 11.5 µM]
